# Reference: PubChem BioAssay (EPA / NIEHS)
# Several values for one entry are separate records, joined by “and”; a condition that tells them apart may be missing. Identical values can stand only once. Inconclusive results are not listed. Where a structure was tested more than once in an assay, its records may differ in their call. Activity calls are given as the source filed them. The calls were made as follows, unless noted: active = hit-call score of the fitted dose curve at least 0.9, where 1 is the maximum; inconclusive = response in the unintended direction; inactive = score below 0.9.
# What was measured:
# [1] = system: Sodium/Iodide Symporter (NIS), SLC5A5 (gene 6528); test: CPHEA_Stoker_NIS_Inhibition_RAIU: CPHEA's Radioactive Iodide Uptake (RAIU) Assay for Sodium/Iodide Symporter (NIS) Inhibition, Stoker and Laws Labs (AID 2283841)
# In short: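 hNIS-HEK293T-EPA cells incubated 2 h at room temperature with compound (0.001–100 uM, 0.5% DMSO) and 329 pM final 125I in HBSS/10 mM HEPES, pH 7.4. Intracellular 125I counted; normalised to DMSO maximal uptake, triplicate, three biological replicates.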
# [2] = CPHEA_Stoker_NIS_Cytotoxicity: Cytotoxicity Assessment for CPHEA's Radioactive Iodide Uptake (RAIU) Assay for Sodium/Iodide Symporter (NIS) Inhibition, Stoker and Laws Labs (AID 2283897);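 as to AC50: active means loss of ATP signal versus DMSO meaning cytotoxicity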
# In short: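 hNIS-HEK293T-EPA cells, human NIS expressed in HEK293T, treated 2 h with chemicals (0.001–100 uM, 0.5% final DMSO). ATP content read by CellTiter-Glo luminescence; loss of signal analysed relative to DMSO.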
# [3] = system: turtle Thyroid Hormone Receptor, alpha (TRa), gene 101949057; test: ATG_trTRa_XSP2: Attagene TRANS-FACTORIAL Multi-Species (XSP1) HepG2 Assay for turtle Thyroid Hormone Receptor, alpha (TRa) (AID 2283834);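 also: hits raise reporter mRNA over the DMSO baseline so AC50 marks activators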
# In short: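 Transfection of HepG2 with multiple reporter transcription units, then chemical dosing for 24 h. Total RNA was reverse-transcribed, reporter sequences PCR-amplified and FAM-labelled, then sized by capillary electrophoresis. DMSO served as baseline.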
# [4] = biological target: human Thyroid hormone Receptor alpha (TRa), THRA (gene 7067) (UniProt P10827); test: ATG_hTRa_XSP2: Attagene TRANS-FACTORIAL Multi-Species (XSP2) HepG2 Assay for human Thyroid hormone Receptor alpha (TRa) (AID 2283838)
# In short: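 HepG2 cells transiently transfected with multiplexed GAL4-UAS reporter units and exogenous NR-GAL4 chimeras; 24 h chemical exposure with 3 nM 6-alpha-fluorotestosterone and 1.5 nM norgestrel present. Reporter mRNA measured by RT-PCR, FAM labelling, HpaI digestion, capillary electrophoresis; gain-of-signal versus DMSO.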
# [5] = biological target: frog Thyroid hormone Receptor alpha (TRa), thra-a (gene 397942) (UniProt P15204); test: ATG_frTRa_XSP2: Attagene TRANS-FACTORIAL Multi-Species (XSP2) HepG2 Assay for frog Thyroid hormone Receptor alpha (TRa) (AID 2283839);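 as to AC50: AC50 reflects induction of frog TRa-driven reporter mRNA above DMSO baseline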
# In short: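 Transfect HepG2 with multiple reporter units (GAL4-UAS), dose chemical, incubate 24 h. Isolate RNA, reverse-transcribe, PCR-amplify reporter, label with 6-FAM by primer extension, digest with HpaI, run capillary electrophoresis; induction scored against DMSO.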
# [6] = biological target: human Thyroid hormone Receptor beta (TRb), THRB (gene 7068) (UniProt P10828); test: ATG_hTRb_XSP2: Attagene TRANS-FACTORIAL Multi-Species (XSP2) HepG2 Assay for human Thyroid hormone Receptor beta (TRb) (AID 2283840);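 also: actives raise reporter mRNA so potency reflects agonist-like gain of signal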
# In short: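 Transient transfection of human HepG2 with multi-species NR-Gal4/GAL4-UAS reporter constructs; 24 h compound treatment; RNA isolation, reverse transcription, PCR and HpaI digest; capillary electrophoresis of labeled fragments; activity fitted upward versus DMSO.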
# [7] = CEETOX_H295R_11DCORT_noMTC: CeeTox H295R High-throughput Steroidogenesis Assay for 11-Deoxycortisol (11DCORT), maximum tolerated concentration (MTC) filtered results only (AID 2283911; active = hit-call score of the fitted dose curve at least 0.9, where 1 is the maximum; inactive = score below 0.9); conditions: actives raise or lower the signal
# In short: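 Steroidogenesis was stimulated in H295R cells with 10 uM forskolin for 48 h before a 48 h chemical exposure. Secreted 11-deoxycortisol was measured by tandem mass spectrometry and fitted bidirectionally against DMSO controls.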
# [8] = CEETOX_H295R_OHPREG_noMTC: CeeTox H295R High-throughput Steroidogenesis Assay for OH-Pregnenolone (OHPREG), maximum tolerated concentration (MTC) filtered results only (AID 2283912; active = hit-call score of the fitted dose curve at least 0.9, where 1 is the maximum; inactive = score below 0.9); conditions: actives raise or lower the signal
# In short: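 H295R cells prestimulated 48 h with 10 uM forskolin, then exposed 48 h to compound (0.1% DMSO). 17alpha-hydroxypregnenolone in medium measured by MTBE extraction and HPLC-MS/MS; bidirectional fit vs DMSO, concentrations not MTT/MTC-filtered.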
# [9] = CEETOX_H295R_OHPROG_noMTC: CeeTox H295R High-throughput Steroidogenesis Assay for OH-Progesterone (OHPROG), maximum tolerated concentration (MTC) filtered results only (AID 2283914; active = hit-call score of the fitted dose curve at least 0.9, where 1 is the maximum; inactive = score below 0.9); conditions: actives raise or lower the signal
# In short: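 H295R cells prestimulated 48 h with 10 uM forskolin, then exposed 48 h to chemical (0.1% DMSO final). 17alpha-hydroxyprogesterone in medium quantified by HPLC-MS/MS after MTBE extraction; bidirectional fitting versus DMSO, concentrations not MTC-filtered.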
# [10] = ATG_M_61_XSP2: Attagene TRANS-FACTORIAL Multi-Species (XSP2) HepG2 Assay for M61 Transcription Factor (Internal Marker) (AID 2283835; active = hit-call score of the fitted dose curve at least 0.9, where 1 is the maximum; inactive = score below 0.9;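 also: active means a rise in signal above the DMSO baseline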)
# In short: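 HepG2 cells transiently transfected with multiple GAL4-UAS reporter units; reporter mRNA measured 24 h after dosing by RT-PCR, fluorescent labelling and capillary electrophoresis. Medium contained 3 nM 6-alpha-fluorotestosterone and 1.5 nM norgestrel; internal marker, DMSO baseline.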
# Sequence of human Thyroid hormone Receptor beta (TRb), THRB (gene 7068) (P10828 whole entry, looked up, the tested form may be a part): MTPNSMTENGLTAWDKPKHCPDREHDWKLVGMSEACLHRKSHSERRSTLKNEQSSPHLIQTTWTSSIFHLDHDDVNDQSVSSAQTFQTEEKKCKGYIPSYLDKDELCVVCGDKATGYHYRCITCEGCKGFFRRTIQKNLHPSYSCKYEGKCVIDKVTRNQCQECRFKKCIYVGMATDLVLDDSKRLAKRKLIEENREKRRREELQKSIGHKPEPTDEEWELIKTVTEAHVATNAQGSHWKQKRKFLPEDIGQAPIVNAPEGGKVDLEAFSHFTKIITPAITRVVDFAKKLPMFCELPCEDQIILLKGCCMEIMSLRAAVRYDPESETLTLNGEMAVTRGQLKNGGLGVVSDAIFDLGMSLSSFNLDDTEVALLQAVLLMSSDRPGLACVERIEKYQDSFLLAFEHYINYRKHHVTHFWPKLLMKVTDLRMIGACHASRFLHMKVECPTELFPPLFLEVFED
# Sequence of frog Thyroid hormone Receptor alpha (TRa), thra-a (gene 397942) (P15204 whole entry, looked up, the tested form may be a part): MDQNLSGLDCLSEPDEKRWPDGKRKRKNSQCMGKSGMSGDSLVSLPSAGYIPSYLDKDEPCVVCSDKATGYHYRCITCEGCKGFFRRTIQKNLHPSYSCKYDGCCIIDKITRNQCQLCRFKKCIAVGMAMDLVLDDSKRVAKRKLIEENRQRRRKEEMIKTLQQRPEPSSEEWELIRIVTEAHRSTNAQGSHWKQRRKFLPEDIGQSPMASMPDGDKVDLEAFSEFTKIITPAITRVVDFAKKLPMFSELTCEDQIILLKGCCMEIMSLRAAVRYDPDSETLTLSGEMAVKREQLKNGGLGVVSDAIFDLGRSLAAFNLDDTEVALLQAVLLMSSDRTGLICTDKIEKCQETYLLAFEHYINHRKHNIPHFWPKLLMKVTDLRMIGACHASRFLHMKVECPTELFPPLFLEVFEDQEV
# Sequence of human Thyroid hormone Receptor alpha (TRa), THRA (gene 7067) (P10827 whole entry, looked up, the tested form may be a part): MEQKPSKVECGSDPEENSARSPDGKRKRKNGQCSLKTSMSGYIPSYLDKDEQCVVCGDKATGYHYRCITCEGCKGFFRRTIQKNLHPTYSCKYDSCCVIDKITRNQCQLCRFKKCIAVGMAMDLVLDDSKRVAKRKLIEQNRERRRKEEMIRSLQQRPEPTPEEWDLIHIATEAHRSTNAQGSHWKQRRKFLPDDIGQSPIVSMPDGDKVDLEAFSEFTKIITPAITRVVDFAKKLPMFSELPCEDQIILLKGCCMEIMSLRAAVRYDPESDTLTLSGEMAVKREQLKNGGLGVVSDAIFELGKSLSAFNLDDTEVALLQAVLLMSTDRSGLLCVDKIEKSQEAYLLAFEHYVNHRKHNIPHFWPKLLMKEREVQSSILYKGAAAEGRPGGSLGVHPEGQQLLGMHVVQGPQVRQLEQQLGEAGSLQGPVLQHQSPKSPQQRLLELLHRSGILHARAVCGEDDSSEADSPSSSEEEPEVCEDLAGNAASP
structure (smiles),measurement,setting,value
Fc1ccc(Oc2ccnc3cc(Cl)cc(Cl)c23)cc1,AC50,[1],31.1 µM (active)
same,outcome,[2],inactive
COC(=O)C(C)Oc1ccc(Oc2ccc(Cl)cc2Cl)cc1 (configuration not stated),outcome,[1],inactive
same,outcome,[2],inactive
Oc1ccccc1-c1ccccc1,outcome,[1],inactive
same,outcome,[2],inactive
N#Cc1cc(Br)c(O)c(Br)c1,outcome,[2],inactive
N#Cc1nn(-c2c(Cl)cc(C(F)(F)F)cc2Cl)c(N)c1S(=O)C(F)(F)F (configuration not stated),AC50,[1],26.8 µM (active)
same,outcome,[2],inactive
CN(C)C(=S)SSC(=S)N(C)C,outcome,[1],inactive
same,outcome,[2],inactive
CCCCOC(=O)c1ccccc1C(=O)OCCCC,outcome,[3],inactive
same,outcome,[4],inactive
same,outcome,[5],inactive
same,outcome,[6],inactive
same,outcome,[1],inactive
same,outcome,[2],inactive
same,outcome,[7],inactive
same,outcome,[8],inactive
same,outcome,[9],inactive
Cc1c(F)c(F)c(COC(=O)C2C(/C=C(\Cl)C(F)(F)F)C2(C)C)c(F)c1F (configuration not stated),outcome,[1],inactive
same,outcome,[2],inactive
CCOC(=O)C(Cl)Cc1cc(-n2nc(C)n(C(F)F)c2=O)c(F)cc1Cl (configuration not stated),outcome,[1],inactive
same,outcome,[2],inactive
Cc1ccc(-c2c(Cl)nc(C#N)n2S(=O)(=O)N(C)C)cc1,outcome,[1],inactive
same,outcome,[2],inactive
CCOC(=O)CC(SP(=S)(OC)OC)C(=O)OCC (configuration not stated),outcome,[1],inactive
same,outcome,[2],inactive
CC(C)(C)c1ccc(CSc2cnn(C(C)(C)C)c(=O)c2Cl)cc1,AC50,[3],0.0534 µM (active)
same,outcome,[10],inactive
same,AC50,[5],0.0151 µM (active)
same,outcome,[1],inactive
same,outcome,[2],inactive
N#CC(CCc1ccc(Cl)cc1)(Cn1cncn1)c1ccccc1 (configuration not stated),AC50,[1],76 µM (active)
same,AC50,[2],60.2 µM (active)
C#CCOS(=O)OC1CCCCC1Oc1ccc(C(C)(C)C)cc1 (configuration not stated),outcome,[10],inactive
same,outcome,[5],inactive
same,outcome,[6],inactive
same,outcome,[1],inactive
same,outcome,[2],inactive
COC(=O)N(OC)c1ccccc1COc1ccn(-c2ccc(Cl)cc2)n1,outcome,[3],inactive
same,outcome,[10],inactive
same,AC50,[4],2.63 µM (active)
same,outcome,[5],inactive
same,outcome,[6],inactive
same,outcome,[1],inactive
same,outcome,[2],inactive
CCOc1cc(Oc2ccc(C(F)(F)F)cc2Cl)ccc1[N+](=O)[O-],AC50,[1],22.1 µM (active)
CC(C)Oc1cc(-n2nc(C(C)(C)C)oc2=O)c(Cl)cc1Cl,AC50,[3],16.1 µM (active)
same,outcome,[10],inactive
same,outcome,[4],inactive
same,outcome,[5],inactive
same,outcome,[6],inactive
same,outcome,[1],inactive
same,outcome,[2],inactive
CCOP(=S)(OCC)SCn1c(=O)oc2cc(Cl)ccc21,outcome,[3],inactive
same,outcome,[10],inactive
same,outcome,[4],inactive
same,outcome,[5],inactive
same,outcome,[6],inactive
same,AC50,[1],34.5 µM (active)
same,outcome,[2],inactive
OC(c1ccc(Cl)cc1)(c1cncnc1)c1ccccc1Cl (configuration not stated),outcome,[3],inactive
same,outcome,[10],inactive
same,outcome,[1],inactive
same,outcome,[2],inactive
same,AC50,[7],36.7 µM (active)
same,AC50,[8],1.29 µM (active)
same,AC50,[9],31.1 µM (active)
COC(=O)c1ccccc1C(=O)OC,outcome,[7],inactive
same,outcome,[8],inactive
same,outcome,[9],inactive
COc1ccc(C(c2ccc(OC)cc2)C(Cl)(Cl)Cl)cc1,outcome,[3],inactive
same,outcome,[10],inactive
same,outcome,[4],inactive
same,outcome,[1],inactive
same,outcome,[2],inactive
CCc1nn(C)c(C(=O)NCc2ccc(C(C)(C)C)cc2)c1Cl,AC50,[1],2.5 µM (active)
same,AC50,[2],9.92 µM (active)
CO/C=C(/C(=O)OC)c1ccccc1Oc1cc(Oc2ccccc2C#N)ncn1,outcome,[3],inactive
same,outcome,[10],inactive
same,outcome,[6],inactive
same,outcome,[1],inactive
CCCCNC(=O)OCC#CI,AC50,[3],25.5 µM (active)
same,outcome,[10],inactive
same,outcome,[4],inactive
same,AC50,[5],100 µM (active)
same,AC50,[1],9.77 µM (active)
same,outcome,[2],inactive
C=CCC1=C(C)[C@@H](OC(=O)[C@@H]2[C@@H](C=C(C)C)C2(C)C)CC1=O,AC50,[1],50 µM (active)
same,outcome,[2],inactive
CC1COC(Cn2cncn2)(c2ccc(Oc3ccc(Cl)cc3)cc2Cl)O1 (configuration not stated),AC50,[1],11.5 µM (active)
same,AC50,[2],29 µM (active)
O=C(Nc1ccccc1)Nc1ccnc(Cl)c1,AC50,[1],50 µM (active)
same,AC50,[2],40.1 µM (active)
CS/C(C)=N/OC(=O)N(C)SN(C)C(=O)O/N=C(\C)SC,outcome,[1],inactive
same,outcome,[2],inactive
CON(C)C(=O)Nc1ccc(Cl)c(Cl)c1,outcome,[3],inactive
same,outcome,[4],inactive
same,outcome,[5],inactive
same,outcome,[6],inactive
same,outcome,[1],inactive
same,outcome,[2],inactive
CCCCC(CC)COC(=O)c1ccccc1C(=O)OCC(CC)CCCC (configuration not stated),outcome,[3],inactive
same,outcome,[10],inactive
same,outcome,[4],inactive
same,outcome,[6],inactive
same,outcome,[7],inactive
same,outcome,[8],inactive
same,outcome,[9],inactive
C=CCC1=C(C)C(OC(=O)C2C(C=C(C)C)C2(C)C)CC1=O (configuration not stated),AC50,[1],34 µM (active) and 50 µM (active)
same,outcome,[1],inactive
same,AC50,[2],1.04 µM (active) and 50 µM (active)
same,outcome,[2],inactive
COP(=S)(OC)Oc1nc(Cl)c(Cl)cc1Cl,outcome,[3],inactive
same,outcome,[10],inactive
same,outcome,[4],inactive
same,outcome,[5],inactive
same,outcome,[6],inactive
same,outcome,[1],inactive
same,outcome,[2],inactive
CCCN(CCC)c1c([N+](=O)[O-])cc(S(N)(=O)=O)cc1[N+](=O)[O-],outcome,[10],inactive
same,outcome,[6],inactive
same,outcome,[1],inactive
same,outcome,[2],inactive
C=CC1(C)OC(=O)N(c2cc(Cl)cc(Cl)c2)C1=O (configuration not stated),outcome,[3],inactive
same,outcome,[10],inactive
same,AC50,[4],100 µM (active)
same,outcome,[5],inactive
same,outcome,[6],inactive
same,outcome,[1],inactive
same,outcome,[2],inactive
